The values below come from PubChem BioAssay AID710 (SRMLSC, 2007).

The whole screen tested about 98,000 compounds, of which about 150 (0.15%) were called active. This excerpt belongs to a sample that is enriched for actives. Unmarked numbers belong to inactive results.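 Rule for the calls: active = growth inhibition above about 50% at one test dose (limit read from the data); inactive = the rest.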

The assay is described as follows: growth inhibitors of wild-type E. coli, primary screen, strain BW25113, expanded library, OD600 (AID 710).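 Note: growth measured after 20 h incubation at 37 °C.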 The note with it: OD600 absorbance, at 100 µM, active compounds read high.
As to `COc1cc(CNCc2cccs2)cc(Br)c1OC`, the growth inhibition was 5%.

Consider `COC(=O)COc1ccc(S(=O)(=O)Nc2ccc(NC(C)=O)cc2)cc1`, for which the growth inhibition is 0%.

Consider `C=CCOC(=O)C1=C(C)NC(SCC(=O)OCC)=C(C#N)C1c1ccc(C)cc1` (configuration not stated), for which the growth inhibition is -10%.

With `O=C(CCN1c2ccccc2Sc2ccccc21)Nc1ccccc1`, the growth inhibition was -21%.

On to `O=C(CC(O)(C(F)(F)F)C(F)(F)F)Nc1ccc(Cl)c(Cl)c1`, for which the growth inhibition is 88% (active).

As for `CCCN(Cc1cc2cccc(C)c2[nH]c1=O)S(C)(=O)=O`, the growth inhibition was 2%.

With `Cc1cc(C)c2cc(CN(Cc3nnnn3Cc3ccc(F)cc3)C3CCCC3)c(=O)[nH]c2c1`, the growth inhibition is -11%.

With `O=C(Nc1cccc(Cl)c1)Nc1nnc(-c2ccccc2)o1`, the growth inhibition was 2%.

Regarding `CN(Cc1nc2ccccc2c(=O)[nH]1)Cc1cc(=O)oc2ccc3ccccc3c12`, the growth inhibition was -4%.

For the compound `O=c1[nH]n(-c2cccc(Cl)c2)c2ncccc12`, the growth inhibition was -6%.

As to `CC(C)C(=O)Nc1cccc(NC(=S)NC(=O)C(c2ccccc2)c2ccccc2)c1`, the growth inhibition was -13%.

For `CCc1cc(C(c2ccccc2OC)N2CCOCC2)c(NC(=O)c2ccccc2)s1` (configuration not stated), the growth inhibition was -3%.

Regarding `COc1ccc(Nc2nc(-c3ccccc3)cs2)cc1`, the growth inhibition is -6%.

Turning to `Cc1ccc(NC(=S)NC2CCCC2)cc1`, the growth inhibition is 10%.

As to `O=C(CN(c1ccccc1)S(=O)(=O)c1ccc(Cl)cc1)Nc1ccccc1C(=O)N1CCCC1`, the growth inhibition is -17%.

For the compound `Cc1cc(NC(=O)CS(=O)(=O)c2cn(C)c3ccccc23)no1`, the growth inhibition was 0%.

As to `Cn1c(-c2sc3cc(C(F)(F)F)cnc3c2-c2ccccc2)n[nH]c1=S`, the growth inhibition was -2%.

`COC(=O)CNS(=O)(=O)c1ccc(OC)cc1`: the growth inhibition is 1%.

As to `COc1cccc(N(CC(=O)NCCSc2ccccn2)S(C)(=O)=O)c1`, the growth inhibition is -2%.

Take `Cc1n[nH]c(=S)n1/N=C/c1ccc(Br)o1`: the growth inhibition was -6%.

Take `Cc1cc(-c2ccccc2)nc(N2CCC(C(=O)NC34CC5CC(CC(C5)C3)C4)CC2)n1`: the growth inhibition was -9%.

Consider `CN=C1S/C(=C\c2ccc(Sc3ccc(Cl)cc3)o2)C(=O)N1C`, for which the growth inhibition is -20%.

For `CCSc1nc(-c2ccc(OC)cc2)cc(-c2ccc(OC)cc2)c1C#N`, the growth inhibition is -14%.

For `Cc1ccc(CNC(=O)C2CC(c3ccccc3[N+](=O)[O-])=NO2)o1` (configuration not stated), the growth inhibition is 0%.

On to `C=CCn1c(SCC(=O)c2ccc(Br)cc2)nnc1C(C)NC(=O)Cc1ccc(OC)cc1` (configuration not stated), for which the growth inhibition was 4%.

For `CC1(C)C2CCC1(C)C(OC(=O)CCn1ccnc1)C2` (configuration not stated), the growth inhibition was 6%.

On to `CC(C)Cn1cnc2c1c(=O)n(CC(O)c1ccccc1)c(=O)n2CC(C)C` (configuration not stated), for which the growth inhibition was 8%.

For the compound `CCN1CCN(c2ccc([N+](=O)[O-])cc2C(=O)c2ccc(Cl)cc2)CC1`, the growth inhibition is 8%.

Take `Cn1sc(NC(=O)c2ccccc2)nc1=O`: the growth inhibition was -5%.

Regarding `CC(C)NC(=O)C(=O)N/N=C/c1ccco1`, the growth inhibition was 0%.

Turning to `CC(CN1CCOCC1)c1ccccc1` (configuration not stated), the growth inhibition is 4%.

Regarding `CN(C(=O)CC(NC(=O)c1ccccc1)(c1ccccc1)c1ccccc1)c1ccccc1`, the growth inhibition was -17%.

`ON=C1/C(=N\O)CC2(C/C1=N/O)OCCO2`: the growth inhibition is 57% (active).

Consider `S=c1[nH]nc(-c2ccc(Cl)cc2)n1CC1CCCO1` (configuration not stated), for which the growth inhibition is 2%.

Turning to `CCN(CC)S(=O)(=O)c1ccc2c3c(cccc13)C(=O)S2`, the growth inhibition is 1%.

With `Cc1ccc(-c2nc3ccccc3[nH]2)cc1NC(=O)c1sc2ccccc2c1Cl`, the growth inhibition is -18%.

Take `CC(C)(C)c1ccc(OC2=CS(=O)(=O)c3ccccc32)cc1`: the growth inhibition was -3%.

As for `CCOc1ccc(OCC)c(-c2c(=O)n(OCc3ccc(Cl)cc3)c3ccccc3[n+]2[O-])c1`, the growth inhibition is -15%.

On to `COc1ccc(/C=C2\CCCC3C2=NN(C(=O)c2scnc2C)C3c2ccc(OC)cc2)cc1` (configuration not stated), for which the growth inhibition was -16%.

With `COc1ccc(NC(=O)CSc2nc(N)c(-c3ccccc3)c(=O)[nH]2)cc1`, the growth inhibition is -12%.

Take `CCOC(=O)c1nn(-c2cccc(C)c2)cc1C(=O)c1ccccc1`: the growth inhibition is 5%.

With `O=C(/C=C/NNC(=O)c1cccc(Br)c1)c1ccccc1`, the growth inhibition was -3%.

For the compound `O=C(Cc1ccccc1)N/N=C/c1ccc(Cl)cc1Cl`, the growth inhibition was 1%.

On to `COc1ccc(NC(=O)CC2COc3ccccc3O2)c(OC)c1` (configuration not stated), for which the growth inhibition is 7%.

`O=C(CCN1C(=O)c2ccccc2C1=O)Nc1cccc(F)c1`: the growth inhibition is 0%.

Turning to `CSc1ccc(C#N)cc1NC(=O)c1cccc(Cl)c1`, the growth inhibition was -8%.

Regarding `CCC1CCCCN1CCCNC(=O)C1CCC(Cn2c(=O)[nH]c3ccccc3c2=O)CC1` (configuration not stated), the growth inhibition was 4%.
